# Laboratory results from PubChem BioAssay (Tox21).
# Several values for one entry are separate records, joined by “and”; a condition that tells them apart may be missing. Equal values may be shown once. Results filed as inconclusive are left out. A structure can be active in one record and inactive in another. Activity calls are given as the source filed them. Calls follow the shape of the dose curve; as a rule, active = well fitted inhibition curve with a large enough effect in the repeat runs; inconclusive = weak or mixed curves; inactive = no such curve, though single readings can be large or run the other way.
# Molecular target: Cytochrome P450 2C9 (Homo sapiens) (UniProt P11712)
# Sequence (P11712 whole entry, looked up): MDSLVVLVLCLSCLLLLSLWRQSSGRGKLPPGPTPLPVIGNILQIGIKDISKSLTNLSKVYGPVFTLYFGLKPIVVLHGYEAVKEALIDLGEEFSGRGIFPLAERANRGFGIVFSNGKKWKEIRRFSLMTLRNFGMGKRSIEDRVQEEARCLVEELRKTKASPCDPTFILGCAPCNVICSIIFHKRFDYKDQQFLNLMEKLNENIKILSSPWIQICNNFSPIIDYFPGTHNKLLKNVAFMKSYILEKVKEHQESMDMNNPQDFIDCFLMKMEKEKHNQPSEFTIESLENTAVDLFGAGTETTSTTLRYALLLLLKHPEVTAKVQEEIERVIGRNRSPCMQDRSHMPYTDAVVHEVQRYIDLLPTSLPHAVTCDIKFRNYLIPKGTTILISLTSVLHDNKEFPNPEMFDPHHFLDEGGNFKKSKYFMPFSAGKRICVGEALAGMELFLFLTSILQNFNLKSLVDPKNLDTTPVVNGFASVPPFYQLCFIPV
# Experiment: Cytochrome P450 Family 2 Subfamily C Member 9 (CYP2C9) small molecule antagonists: luciferase reporter qHTS assay (AID 1671198); also: nearly all actives have a fitted effect of over 50% in size
# Details: P450-Glo CYP2C9 enzyme assay, luciferin luminescence; series mostly up to 53 µM
# In short: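 Enzyme-substrate mix preincubated with compound 10 min at room temperature; reaction started with NADPH regeneration solution, 1 h 37C. Luminescent luciferin product read after 20 min detection reagent.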
# Potency is read from the fitted curve at half-maximal effect.
row,Compound,Potency
1,CCCCCOC(=O)CCCC,inactive
2,C=CC(=O)OCCn1c(=O)n(CCOC(=O)C=C)c(=O)n(CCOC(=O)C=C)c1=O,35.6 µM (active)
3,CCC(Cl)C(Cl)C(Cl)CC(Cl)C(Cl)C(C)Cl (stereo not given),7.96 µM (active)
4,CCN(Cc1cccnc1)C(=O)c1cccc(Cl)c1[C@]1(C)C(=O)N(Cc2ccc(OC)cc2OC)c2ccc(Cl)cc21,1.87 µM (active)
5,c1ccc(CSCc2ccccc2)cc1,35.5 µM (active)
6,C=C(C)C(=O)OCC[N+](C)(C)C,inactive
7,CC/C(=C(\c1ccc(O)cc1)c1ccc(OCCN(C)C)cc1)c1ccccc1,71.2 µM (active)
8,CCCN(CCC)C(=O)C(CCC(=O)OCCCN1CCN(CCOC(=O)Cc2c(C)n(C(=O)c3ccc(Cl)cc3)c3ccc(OC)cc23)CC1)NC(=O)c1ccccc1 (stereo not given),4.9 µM (active)
9,CCC1OCC(COc2ccc(Oc3ccccc3)cc2)O1 (stereo not given),28.3 µM (active)
10,CCCCCCOC(=O)c1ccc(O)cc1,35.6 µM (active) and 39.9 µM (active)
11,O=C1c2c(O)ccc(Nc3ccc(CCO)cc3)c2C(=O)c2c([N+](=O)[O-])ccc(O)c21,10 µM (active)
12,O=C(c1ccc(O)cc1O)c1ccc(O)cc1O,inactive
13,C[C@]12CCC(=O)C=C1CC[C@@H]1[C@@H]2[C@@H](O)C[C@@]2(C)[C@H]1CC[C@]2(O)C(=O)COC(=O)CCC(=O)O,inactive
14,Nc1ccc2cc(S(=O)(=O)O)cc(O)c2c1N=Nc1ccccc1C(F)(F)F,63.3 µM (active)
15,O=C(Oc1cccc2cccnc12)c1ccccc1,inactive
16,CC1(C)CCC(C)(C)c2cc(C(=O)Nc3ccc(C(=O)O)cc3)ccc21,71 µM (active)
17,O=C(Oc1ccccc1)c1ccccc1C(=O)Oc1ccccc1,12.6 µM (active)
18,O=C1C=CC(=O)N1,inactive

row,Compound,Potency
1,CCCCCCCC/C=C\CCCCCCCCOCCO,29.2 µM (active)
2,CC[C@H]1O[C@]2(CC[C@@H]1C)C[C@@H]1C[C@@H](C/C=C(\C)C[C@@H](C)/C=C/C=C3\CO[C@@H]4[C@H](O)C(C)=C[C@@H](C(=O)O1)[C@]34O)O2,12.5 µM (active)
3,CN(C)c1ccc(C2(c3ccc(N(C)C)cc3)OC(=O)c3cc(N(C)C)ccc32)cc1,3.16 µM (active)
4,CCCCN1C(=O)[C@@H]([C@H](O)C2CCCCC2)NC(=O)C12CCN(Cc1ccc(Oc3ccc(C(=O)O)cc3)cc1)CC2,inactive
5,CCCCCCCCCCCC[N+](C)(C)CCCCCCCCCCCC,22.4 µM (active)
6,CN(C)c1ccc(SC#N)cc1,17.8 µM (active)
7,Nc1ccc2c3c(cccc13)-c1ccccc1-2,32.1 µM (active)
8,CC(C)(C)CC(C)(C)c1ccc(OCCOCC[N+](C)(C)Cc2ccccc2)cc1,79.6 µM (active) and inactive
9,Oc1ccc2cc(SSc3ccc4cc(O)ccc4c3)ccc2c1,71.1 µM (active) and 39.9 µM (active)
10,CCc1cc(Cc2cc(CC)cc(C(C)(C)C)c2O)c(O)c(C(C)(C)C)c1,3.17 µM (active)
11,CCCN(CCC)c1c([N+](=O)[O-])cc(C(F)(F)F)c(N)c1[N+](=O)[O-],20 µM (active)
12,C=CC(=O)OCC(CO)(COCC(COC(=O)C=C)(COC(=O)C=C)COC(=O)C=C)COC(=O)C=C,7.02 µM (active)
13,NC(=O)C1(N2CCCCC2)CCN(CCCN2c3ccccc3CCc3ccc(Cl)cc32)CC1,7.76 µM (active)
14,O=CC=C(c1ccccc1)c1ccccc1,20.2 µM (active)
15,Cc1ccc(O)c2ncccc12,inactive
16,C/C=C(\C)C(=O)OCc1ccccc1,inactive
17,O=c1[nH]sc2ccccc12,31.7 µM (active)
